# Test results published in paper PMC11062922 (Nature Chemical Biology, 2023).
# Read-outs that look alike come from different tables or passages of the source.
# What was measured:
# Design in all cases: species or system human, MV4-11 + K-562 + COLO205 + SK-N-BE2 + OVCAR-8
# ACVR1 = settings: read-out: apparent Kd, n = 1
# CDKL5 = settings: read-out: apparent Kd; compound concentrations:100 nM and 1000 nM (sheet 'Samples'); n = 1
# GSK3A = settings: read-out: apparent Kd, n = 1
# GSK3B = settings: read-out: apparent Kd, n = 1
# SIK2 = settings: read-out: apparent Kd; compound concentrations:100 nM and 1000 nM (sheet 'Samples'); n = 1
# ACAD11 = settings: read-out: apparent Kd, n = 1
# DYRK1A = settings: read-out: apparent Kd; compound concentrations:100 nM and 1000 nM (sheet 'Samples'); n = 1
# AURKB = settings: read-out: apparent Kd; compound concentrations: 100 nM and 1000 nM (sheet 'Samples'), CATDS: 4.55704320916199E-2; n = 1
# DDR1 = settings: read-out: apparent Kd, n = 1
# FLT3 = settings: read-out: apparent Kd, compound concentrations: 100 nM and 1000 nM (sheet 'Samples'), n = 1
# AKT2 = settings: read-out: apparent Kd, n = 1
# LYN = settings: read-out: apparent Kd; compound concentrations: 100 nM and 1000 nM (sheet 'Samples'), CATDS: 3.75888213105793E-2; n = 1
# EGFR = settings: read-out: apparent Kd, n = 1
# MAPK14 = settings: read-out: apparent Kd, n = 1
# FRK = settings: read-out: apparent Kd; compound concentrations: 100 nM and 1000 nM (sheet 'Samples'), CATDS: 5.2265489654336902E-2; n = 1
# CDK16 = settings: read-out: apparent Kd, n = 1
# ACVR1B = settings: read-out: apparent Kd, compound concentrations: 100 nM and 1000 nM (sheet 'Samples'), n = 1
# [1] = compound concentrations:100 nM and 1000 nM (sheet 'Samples')
smiles,measurement,setting,value
COc1cccc(-c2c[nH]c3c(N/N=C/c4ccncc4)ncnc23)c1 [GW814408X],potency estimated from few doses,ACVR1; [1],1370 nM
same,potency estimated from few doses,CDKL5,1300 nM
same,potency estimated from few doses,GSK3A; [1],133 nM
same,potency estimated from few doses,GSK3B; [1],112 nM
same,potency estimated from few doses,SIK2,1180 nM
CS(=O)(=O)c1ccc(-c2cnc(N)c(C(=O)Nc3ccccc3)n2)cc1 [VE-821],potency estimated from few doses,"ACAD11; compound concentrations: 100 nM and 1000 nM (sheet 'Samples'), CATDS: 0.28747433490732499",334 nM
same,potency estimated from few doses,"ACVR1; compound concentrations: 100 nM and 1000 nM (sheet 'Samples'), CATDS: 0.23402364017956601",475 nM
CC(=O)c1c(-c2ccncc2)[nH]c(-c2ccncc2)c1C [GW493036X],potency estimated from few doses,CDKL5,1670 nM
same,potency estimated from few doses,DYRK1A,53.7 nM
same,potency estimated from few doses,GSK3A; [1],400 nM
same,potency estimated from few doses,GSK3B; [1],535 nM
CN1CCN(Cc2ccc(NC(=O)Nc3ccc(N(C)c4ccnc(Nc5ccc(CS(C)(=O)=O)cc5)n4)cc3)cc2)CC1.Cl [GW827654A],potency estimated from few doses,AURKB,700 nM
same,potency estimated from few doses,"DDR1; compound concentrations: 100 nM and 1000 nM (sheet 'Samples'), CATDS: 9.0540797508364801E-2",147 nM
same,potency estimated from few doses,FLT3; CATDS: 0.105116266606525,112 nM
Clc1ccc(-c2nn3ncccc3c2-c2ccnc(Nc3ccccc3)n2)cc1 [GW829055X],potency estimated from few doses,"AKT2; compound concentrations: 100 nM and 1000 nM (sheet 'Samples'), CATDS: 4.03721310315426E-2",1150 nM
same,potency estimated from few doses,LYN,1350 nM
Cl.Oc1ccc2ncnc(Nc3ccc(OCc4ccccc4)cc3)c2c1 [GI262866A],potency estimated from few doses,EGFR; [1],106 nM
same,potency estimated from few doses,MAPK14; [1],770 nM
CS(=O)(=O)c1ccc(-c2nc3n(c2-c2ccncc2)CCC3)cc1 [SKF-105942],potency estimated from few doses,"AKT2; compound concentrations: 100 nM and 1000 nM (sheet 'Samples'), CATDS: 0.110414115877762",2470 nM
O=C1Nc2ccc(F)cc2/C1=C/c1ccc[nH]1 [RO0272148-000],potency estimated from few doses,FLT3; CATDS: 0.86450810261160804,98.5 nM
Cc1ccc(-n2nc(C(C)(C)C)cc2NC(=O)Nc2ccc(OCCN3CCOCC3)cc2)cc1 [BIRB0876BS],potency estimated from few doses,DDR1; [1],607 nM
COc1cc(N2CCN(C(C)C)CC2)ccc1Nc1nc(Nc2cccc(F)c2C(=O)O)c2cc[nH]c2n1 [GSK1819799A],potency estimated from few doses,"AKT2; compound concentrations: 100 nM and 1000 nM (sheet 'Samples'), CATDS: 4.3054850332127297E-2",1950 nM
same,potency estimated from few doses,FRK,1130 nM
COc1ccccc1C(=O)c1cnc(NC2CCN(S(C)(=O)=O)CC2)nc1N [RO4514610-000],potency estimated from few doses,CDK16; [1],721 nM
Cn1cc(C2=C(c3cn(CCCN/C(N)=N/[N+](=O)[O-])c4ccccc34)C(=O)NC2=O)c2ccccc21 [RO0318161-000],potency estimated from few doses,"GSK3A; compound concentrations: 100 nM and 1000 nM (sheet 'Samples'), CATDS: 0.30578210093767899",1280 nM
CC(=O)Nc1ccc2c(C3=C(c4cn(C)c5ccccc45)C(=O)NC3=O)cn(C)c2c1 [RO0317596-000],potency estimated from few doses,"GSK3A; compound concentrations: 100 nM and 1000 nM (sheet 'Samples'), CATDS: 0.16934615909466",626 nM
same,potency estimated from few doses,"GSK3B; compound concentrations: 100 nM and 1000 nM (sheet 'Samples'), CATDS: 0.12883781394947599",1100 nM
COc1ccc(-c2ccncc2)cc1C(N)=O [GSK605714A],potency estimated from few doses,"ACAD11; compound concentrations: 100 nM and 1000 nM (sheet 'Samples'), CATDS: 0.66413142428119099",619 nM
Fc1cccc(COc2ccc(Nc3ncncc3C#Cc3ccccc3)cc2Cl)c1 [GW651576X],potency estimated from few doses,"EGFR; compound concentrations: 100 nM and 1000 nM (sheet 'Samples'), CATDS: 8.85764063435832E-2",663 nM
COc1cc(F)c(F)c(F)c1C(=O)c1cnc(NC2CCN(S(C)(=O)=O)CC2)nc1N [RO4600703-000],potency estimated from few doses,CDK16; [1],51 nM
Nc1c(C(=O)c2ccccc2)cnn1-c1ccc(F)cc1 [RO1151246-000],potency estimated from few doses,AKT2; [1],1800 nM
same,potency estimated from few doses,CDKL5,997 nM
same,potency estimated from few doses,"MAPK14; compound concentrations: 100 nM and 1000 nM (sheet 'Samples'), CATDS: 4.1752144248388801E-2",1630 nM
COc1cc2ncn(-c3cc(O[C@H](C)c4ccccc4Cl)c(C(N)=O)s3)c2cc1OC [GSK237701A],potency estimated from few doses,ACAD11; [1],756 nM
COc1ccc(C2=C(c3cn(C)c4ccccc34)C(=O)NC2=O)cc1OC [RO3206363-000],potency estimated from few doses,"AKT2; compound concentrations: 100 nM and 1000 nM (sheet 'Samples'), CATDS: 8.3129465265060903E-2",149 nM
same,potency estimated from few doses,"GSK3A; compound concentrations: 100 nM and 1000 nM (sheet 'Samples'), CATDS: 4.8098017287816999E-2",503 nM
same,potency estimated from few doses,"GSK3B; compound concentrations: 100 nM and 1000 nM (sheet 'Samples'), CATDS: 4.2103313064090798E-2",722 nM
Cn1cc(C2=C(c3ccccc3[N+](=O)[O-])C(=O)NC2=O)c2ccccc21 [RO0317753-000],potency estimated from few doses,"CDK16; compound concentrations: 100 nM and 1000 nM (sheet 'Samples'), CATDS: 7.8370889513180206E-2",1340 nM
same,potency estimated from few doses,"GSK3A; compound concentrations: 100 nM and 1000 nM (sheet 'Samples'), CATDS: 0.31381008714401198",26.1 nM
same,potency estimated from few doses,"GSK3B; compound concentrations: 100 nM and 1000 nM (sheet 'Samples'), CATDS: 0.304149371612502",27.6 nM
Cl.Fc1cccc(COc2ccc(Nc3ncnc4cc(-c5ccc[nH]5)sc34)cc2Cl)c1 [GW693881A],potency estimated from few doses,"EGFR; compound concentrations: 100 nM and 1000 nM (sheet 'Samples'), CATDS: 0.260445959414705",495 nM
Fc1ccc(-c2ncn(C3CCNCC3)c2-c2ccnc(Oc3ccc4c(c3)OCO4)n2)cc1 [SB-250715],potency estimated from few doses,AKT2; [1],1360 nM
same,potency estimated from few doses,CDK16; [1],2360 nM
same,potency estimated from few doses,MAPK14; [1],10.7 nM
CCS(=O)(=O)c1ccc(OC)c(Nc2ncc(-c3cccc(F)c3)o2)c1 [GW621970X_KCGS],potency estimated from few doses,DYRK1A,1660 nM
Cc1[nH]nc2c1N=C(c1ccccc1Cl)c1cc([N+](=O)[O-])ccc1N2 [RO0274406-000],potency estimated from few doses,"GSK3A; compound concentrations: 100 nM and 1000 nM (sheet 'Samples'), CATDS: 0.10002413728449901",504 nM
same,potency estimated from few doses,"GSK3B; compound concentrations: 100 nM and 1000 nM (sheet 'Samples'), CATDS: 0.102894851356177",472 nM
Cn1cc(C2=C(c3cn(CCCCCO)c4ccccc34)C(=O)NC2=O)c2ccccc21 [RO0318053-000],potency estimated from few doses,"GSK3A; compound concentrations: 100 nM and 1000 nM (sheet 'Samples'), CATDS: 0.11270550310053699",467 nM
same,potency estimated from few doses,"GSK3B; compound concentrations: 100 nM and 1000 nM (sheet 'Samples'), CATDS: 0.11014328392113699",504 nM
COc1ccc(-c2nn3ncccc3c2-c2ccnc(Nc3ccc4c(c3)OCCO4)n2)cc1 [GW827106X],potency estimated from few doses,ACVR1B; CATDS: 6.5023219002079705E-2,849 nM
same,potency estimated from few doses,"DDR1; compound concentrations: 100 nM and 1000 nM (sheet 'Samples'), CATDS: 9.2725066561010094E-2",461 nM
same,potency estimated from few doses,"MAPK14; compound concentrations: 100 nM and 1000 nM (sheet 'Samples'), CATDS: 7.81285273726149E-2",610 nM
Cl.c1ccc(-c2ccc3c(Nc4ccc5[nH]ncc5c4)ccnc3c2)nc1 [GW440137A],potency estimated from few doses,ACVR1B; CATDS: 0.112387102296717,766 nM
same,potency estimated from few doses,"ACVR1; compound concentrations: 100 nM and 1000 nM (sheet 'Samples'), CATDS: 0.106513578189519",904 nM
